# “And” between values parts separate entries of the source, which are not always exact repeats. Equal entries are not always repeated. Inconclusive results are not listed. The source made the active and inactive calls.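 How the source made its calls, unless noted: active means GFP signal, as percent of the solvent control, above the screen mean plus 3 SD, about 149; inconclusive means no reading because the compound's own fluorescence upset strain identification; inactive means the rest.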
# Experiments:
# [1] = rapamycin-like changes in RPL19A-GFP expression – cell-based, S. cerevisiae, multiplex flow cytometry, primary screen (AID 1862; in the data active means percent of DMSO control GFP below about 86%;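 further: lower values mimic rapamycin by blocking the RPL19A rise seen in DMSO cells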); conditions: S. cerevisiae RPL19A-GFP strain, flow cytometry fluorescence, 3 h; at 10 µM; stronger effect = lower value
# [2] = TOR pathway GLN3 branch reporter MEP2-GFP changes – S. cerevisiae, multiplex flow cytometry, primary screen (AID 1867;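 active means GFP response, as percent of the DMSO control, above the screen-wide mean plus 3 SD, about 139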;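 further: median GFP channel fluorescence of barcode-gated MEP2-GFP cells measured by flow cytometry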); conditions: S. cerevisiae MEP2-GFP strain, 3 h, at 10 µM, stronger effect = higher value, 100% means same as DMSO wells
# [3] = TOR pathway RTG branch CIT2 reporter changes – S. cerevisiae, GFP fusion, multiplex flow cytometry, primary screen (AID 1870;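 active means percent response above a set limit, the screen-wide mean plus 3 SD, cut at about 130% in these data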;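 further: barcoded CIT2-GFP strain pooled with four other GFP strains with rapamycin as positive control; median GFP fluorescence per well over plate mean of DMSO wells so 100% = DMSO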); conditions: S. cerevisiae CIT2-GFP expression, 3 h, at 10 µM, stronger effect = higher value
# [4] = TOR pathway LAP4-GFP level changes – S. cerevisiae, multiplex flow cytometry, primary screen (AID 1873); conditions: S. cerevisiae LAP4-GFP expression, 3 h, at 10 µM, stronger effect = higher value
# [5] = yeast AGP1-GFP level changes, GLN3 branch – cell-based, multiplex flow cytometry, S. cerevisiae, primary screen (AID 1887;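 active means GFP signal above the screen-wide mean plus 3 SD, that is over about 124.5% of the solvent control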;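 further: AGP1-GFP fusion strain of S. cerevisiae within a five-strain barcoded multiplex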); conditions: 3 h, at 10 µM, stronger effect = higher value
# [6] = reduced mouse 2C T cell binding to pMHC/ICAM-1 vesicles – MLPCN validation set, flow cytometry, LFA-1/ICAM-1 modulator project, pilot screen (AID 2523;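 active means response below a set limit, under 55% cells CD8-positive and vesicle-bound, and CD8 cells' 90th-percentile brightness under 279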;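 on vesicle binding response: mean PE anti-B7-1 fluorescence of CD8+ cells relative to row control; 100% = QL9-loaded vesicles with DMSO vehicle in the same plate row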); conditions: 2C mouse CD8+ T cells, at 7 µM, stronger effect = lower value; double positive events: measured here: CD8+/vesicle+ event percentage
# [7] = target: Integrin beta-1 (Homo sapiens) + Integrin alpha-4 (Homo sapiens) (UniProt P13612+P05556); assay: alpha4beta1 integrin LIBS antibody binding reduction – U937 cells, HUTS-21 mAb, flow cytometry, validation set, VLA-4 allosteric modulator project, pilot screen (AID 2674;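 active means inhibition above 50%, about 3 SD of the validation set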;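 further: antibody binding induced by the VLA-4 ligand LDV present at three times its Kd; 0% = LDV ligand with antibody and no compound and 100% = antibody without LDV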); conditions: HUTS-21 LIBS mAb binding, at 6.7 µM, stronger effect = higher value, binding induced by LDV ligand
# Chain of Integrin beta-1 (Homo sapiens) + Integrin alpha-4 (Homo sapiens) (P05556 whole entry, looked up): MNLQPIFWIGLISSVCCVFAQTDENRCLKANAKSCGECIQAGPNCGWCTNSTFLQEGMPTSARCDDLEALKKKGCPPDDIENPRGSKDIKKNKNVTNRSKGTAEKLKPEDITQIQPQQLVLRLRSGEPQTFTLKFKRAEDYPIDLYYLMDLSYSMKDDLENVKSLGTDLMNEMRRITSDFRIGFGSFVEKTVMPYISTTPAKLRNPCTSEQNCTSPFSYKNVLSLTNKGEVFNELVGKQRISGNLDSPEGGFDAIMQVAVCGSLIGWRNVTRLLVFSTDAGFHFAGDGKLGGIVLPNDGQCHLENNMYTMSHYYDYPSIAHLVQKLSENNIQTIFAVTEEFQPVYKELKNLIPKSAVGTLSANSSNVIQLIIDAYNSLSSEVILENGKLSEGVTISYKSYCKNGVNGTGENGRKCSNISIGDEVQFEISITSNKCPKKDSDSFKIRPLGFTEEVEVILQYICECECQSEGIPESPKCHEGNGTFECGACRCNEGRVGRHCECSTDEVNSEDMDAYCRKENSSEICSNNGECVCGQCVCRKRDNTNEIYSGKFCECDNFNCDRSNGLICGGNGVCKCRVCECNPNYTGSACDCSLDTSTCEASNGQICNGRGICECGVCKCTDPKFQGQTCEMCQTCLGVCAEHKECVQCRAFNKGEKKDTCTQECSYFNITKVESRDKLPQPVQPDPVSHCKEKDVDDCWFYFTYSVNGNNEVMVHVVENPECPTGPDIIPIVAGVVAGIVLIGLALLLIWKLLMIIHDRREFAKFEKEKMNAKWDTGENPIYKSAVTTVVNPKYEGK
# Chain of Integrin beta-1 (Homo sapiens) + Integrin alpha-4 (Homo sapiens) (P13612 whole entry, looked up): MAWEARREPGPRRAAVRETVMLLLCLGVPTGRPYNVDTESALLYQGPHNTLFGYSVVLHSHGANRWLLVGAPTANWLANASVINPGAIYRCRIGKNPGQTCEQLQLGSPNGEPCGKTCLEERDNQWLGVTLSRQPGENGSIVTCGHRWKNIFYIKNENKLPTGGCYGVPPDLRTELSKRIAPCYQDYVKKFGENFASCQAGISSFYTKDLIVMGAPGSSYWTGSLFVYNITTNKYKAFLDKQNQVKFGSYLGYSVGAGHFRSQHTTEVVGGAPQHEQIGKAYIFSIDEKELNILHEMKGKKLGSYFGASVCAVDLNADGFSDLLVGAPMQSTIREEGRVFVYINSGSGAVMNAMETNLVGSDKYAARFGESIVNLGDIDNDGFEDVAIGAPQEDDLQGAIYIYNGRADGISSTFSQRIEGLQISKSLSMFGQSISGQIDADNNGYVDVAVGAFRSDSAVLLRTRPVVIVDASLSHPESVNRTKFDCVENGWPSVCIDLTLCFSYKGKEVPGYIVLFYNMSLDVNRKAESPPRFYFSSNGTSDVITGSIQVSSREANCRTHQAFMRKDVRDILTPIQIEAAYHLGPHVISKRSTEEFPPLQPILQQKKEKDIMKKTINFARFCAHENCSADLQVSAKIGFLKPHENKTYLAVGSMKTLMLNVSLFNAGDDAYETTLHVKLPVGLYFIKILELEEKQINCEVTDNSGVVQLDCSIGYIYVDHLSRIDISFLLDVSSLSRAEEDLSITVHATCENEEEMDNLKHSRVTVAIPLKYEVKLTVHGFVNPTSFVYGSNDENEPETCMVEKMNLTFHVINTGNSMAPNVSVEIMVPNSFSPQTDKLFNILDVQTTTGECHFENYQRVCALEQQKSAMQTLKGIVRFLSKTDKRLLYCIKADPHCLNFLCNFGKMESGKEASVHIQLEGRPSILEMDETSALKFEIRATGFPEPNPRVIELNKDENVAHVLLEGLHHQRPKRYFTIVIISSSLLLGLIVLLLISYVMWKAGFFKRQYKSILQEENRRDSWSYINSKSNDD
# [8] = calorie-restriction mimetic ROS inhibitors, yeast – validation compound set, pilot screen (AID 2706;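 active means superoxide response below 65% of plate, a cut near 3 SD across the whole screen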;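 further: yeast exposed to compound for one week at 30 degrees C before staining; 100% = mean of all compound wells on the same plate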); conditions: S. cerevisiae aging, superoxide DHE fluorescence; at 10 µM; stronger effect = lower value
# [9] = target: Beta-adrenergic receptor kinase 1 (Homo sapiens) (UniProt P25098); assay: GRK2 binders displacing RNA aptamer, biochemical, validation, human GRK2, bead flow cytometry (AID 488806;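 active means aptamer binding inhibition above 30%, about 3 SD of noise from non-fluorescent compounds; inactive means inhibition at or below 30%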); conditions: bead-bound GRK2, FAM-aptamer displacement, at 10 µM, stronger effect = higher value
# Chain of Beta-adrenergic receptor kinase 1 (Homo sapiens) (P25098 whole entry, looked up): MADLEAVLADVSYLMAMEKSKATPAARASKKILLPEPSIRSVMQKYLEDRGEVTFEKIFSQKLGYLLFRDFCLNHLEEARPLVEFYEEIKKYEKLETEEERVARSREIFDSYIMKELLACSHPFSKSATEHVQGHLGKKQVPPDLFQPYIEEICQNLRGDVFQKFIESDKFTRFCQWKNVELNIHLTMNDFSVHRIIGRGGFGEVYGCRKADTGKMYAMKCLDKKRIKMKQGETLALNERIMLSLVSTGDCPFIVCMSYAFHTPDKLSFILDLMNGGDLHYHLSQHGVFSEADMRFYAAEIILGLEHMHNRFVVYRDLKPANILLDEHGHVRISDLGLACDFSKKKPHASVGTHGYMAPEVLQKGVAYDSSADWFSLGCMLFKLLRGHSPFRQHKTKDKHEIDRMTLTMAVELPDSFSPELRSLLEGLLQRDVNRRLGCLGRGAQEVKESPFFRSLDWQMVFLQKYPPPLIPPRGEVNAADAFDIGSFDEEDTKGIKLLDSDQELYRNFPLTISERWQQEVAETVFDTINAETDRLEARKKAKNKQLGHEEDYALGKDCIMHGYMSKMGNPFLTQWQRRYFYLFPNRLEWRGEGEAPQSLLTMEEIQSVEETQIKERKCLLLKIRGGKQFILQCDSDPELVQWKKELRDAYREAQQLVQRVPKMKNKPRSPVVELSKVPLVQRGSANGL
# [10] = target: Beta-2 adrenergic receptor (Homo sapiens) (UniProt P07550); assay: agonist-induced loss of surface beta2AR – cell-based, FAP fluorogen, flow cytometry, validation set, pilot screen (AID 504459;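 active means percent response above 42, roughly 3 SD of non-fluorescent test compounds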;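 further: agonist-driven loss of surface beta2AR via internalization measured by FAP dye flow cytometry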); conditions: Am2.2-beta2AR cells, at 10 µM, stronger effect = higher value
# Chain of Beta-2 adrenergic receptor (Homo sapiens) (P07550 whole entry, looked up): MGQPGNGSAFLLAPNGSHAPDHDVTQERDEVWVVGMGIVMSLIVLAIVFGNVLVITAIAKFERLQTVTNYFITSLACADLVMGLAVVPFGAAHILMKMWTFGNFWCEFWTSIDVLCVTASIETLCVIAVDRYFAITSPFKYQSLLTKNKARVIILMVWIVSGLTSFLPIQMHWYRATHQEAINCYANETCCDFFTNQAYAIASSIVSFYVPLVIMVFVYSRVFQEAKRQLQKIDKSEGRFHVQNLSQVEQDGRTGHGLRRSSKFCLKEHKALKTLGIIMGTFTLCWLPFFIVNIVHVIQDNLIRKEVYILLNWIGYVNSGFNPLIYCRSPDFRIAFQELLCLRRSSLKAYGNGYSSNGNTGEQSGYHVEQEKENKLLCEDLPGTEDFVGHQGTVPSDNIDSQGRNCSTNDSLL
# [11] = target: AP-2 complex subunit beta (Homo sapiens) (UniProt P63010); assay: beta-arrestin/AP2 interaction blockers – biochemical, validation set, GST-AP2 beads, flow cytometry, pilot screen (AID 504541;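 active means inhibition above 54%, about 3 SD of non-fluorescent compounds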;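 further: AP2 carries R879A mutation and is captured from E. coli lysate; bead-bound FITC arrestin peptide fluorescence measuring arrestin peptide binding to AP2; 0% = DMSO wells and 100% = excess unlabeled arrestin peptide control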); conditions: FITC arrestin peptide, at 10 µM, stronger effect = higher value, AP2 beta2 appendage fragment, R879A mutant
# Chain of AP-2 complex subunit beta (Homo sapiens) (P63010 whole entry, looked up, the tested form may be a part, one chain of several): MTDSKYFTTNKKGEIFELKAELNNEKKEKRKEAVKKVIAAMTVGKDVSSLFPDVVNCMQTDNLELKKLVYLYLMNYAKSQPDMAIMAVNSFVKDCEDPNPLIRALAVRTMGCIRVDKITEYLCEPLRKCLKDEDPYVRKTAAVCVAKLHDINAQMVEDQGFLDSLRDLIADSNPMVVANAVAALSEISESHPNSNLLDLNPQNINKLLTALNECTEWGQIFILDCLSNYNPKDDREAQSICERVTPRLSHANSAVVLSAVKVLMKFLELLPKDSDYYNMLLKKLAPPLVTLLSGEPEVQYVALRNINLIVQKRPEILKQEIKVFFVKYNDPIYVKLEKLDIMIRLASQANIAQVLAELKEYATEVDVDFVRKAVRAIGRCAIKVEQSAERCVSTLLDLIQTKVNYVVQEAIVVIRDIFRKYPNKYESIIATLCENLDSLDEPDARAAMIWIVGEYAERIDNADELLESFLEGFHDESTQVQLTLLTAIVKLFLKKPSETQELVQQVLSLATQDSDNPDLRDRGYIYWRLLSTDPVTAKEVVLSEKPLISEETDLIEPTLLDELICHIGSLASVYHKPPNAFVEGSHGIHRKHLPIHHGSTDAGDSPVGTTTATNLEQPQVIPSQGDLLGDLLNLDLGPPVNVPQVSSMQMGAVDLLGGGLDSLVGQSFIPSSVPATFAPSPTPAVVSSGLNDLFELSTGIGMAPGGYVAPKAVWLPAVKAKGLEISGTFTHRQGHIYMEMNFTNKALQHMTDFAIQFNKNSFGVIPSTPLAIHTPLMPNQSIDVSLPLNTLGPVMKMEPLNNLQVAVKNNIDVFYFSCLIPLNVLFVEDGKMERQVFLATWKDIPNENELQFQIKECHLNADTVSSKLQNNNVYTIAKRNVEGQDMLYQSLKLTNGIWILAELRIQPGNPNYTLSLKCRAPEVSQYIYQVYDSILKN
# [12] = cytosolic pH regulators acting via V-ATPase – S. cerevisiae, pHLuorin, HTS validation (AID 504600; in the data active means response above about 15%;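 further: plate controls were DMSO for no effect and reference compound for full effect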); conditions: V-ATPase proton transport, at 10 µM, stronger effect = higher value
# [13] = test system: anti-desmoglein-3 scFv antibody binding to human DSG3; assay: blockers of pathogenic pemphigus antibody–desmoglein-3 binding – biochemical, validation compound set, bead-based, flow cytometry, pilot screen (AID 588368;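 active means binding below the plate cutoff, the plate median minus 3 SD, with a reading above zero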;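 further: signal is the median channel fluorescence of bead-bound GFP antibody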); conditions: Protein G beads, DSG3-Fc, scFv-GFP binding, at 10 µM, stronger effect = lower value
# [14] = Nile Red efflux blockade in pump-expressing yeast – validation compound set, multiplex, phenotypic, pilot screen (AID 588506;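 active means efflux inhibition above 0.42, the validation set average plus 4 SD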;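 further: Nile Red retained in cells so higher fluorescence means more efflux inhibition; 0 = negative control wells and 1 = enniatin B 25 µM full block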); conditions: S. cerevisiae pump-expressing triplex, Nile Red efflux flow cytometry; at 10 µM; stronger effect = higher value; the pumps come from Candida albicans
# [15] = target: ATP-binding cassette sub-family B member 6 (Homo sapiens) (UniProt Q9NP58); assay: blockers of ABCB6-driven porphyrin uptake – K562-ABCB6 cells, flow cytometry, validation set, pilot screen (AID 588550;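 active means inhibition above the screen-wide mean plus 3 SD, about 51%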;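 further: 0% = DMSO wells and 100% = benzethonium chloride 70 µM positive control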); conditions: K562-ABCB6 porphyrin accumulation, 1 h, at 10 µM, stronger effect = higher value
# Chain of ATP-binding cassette sub-family B member 6 (Homo sapiens) (Q9NP58 whole entry, looked up): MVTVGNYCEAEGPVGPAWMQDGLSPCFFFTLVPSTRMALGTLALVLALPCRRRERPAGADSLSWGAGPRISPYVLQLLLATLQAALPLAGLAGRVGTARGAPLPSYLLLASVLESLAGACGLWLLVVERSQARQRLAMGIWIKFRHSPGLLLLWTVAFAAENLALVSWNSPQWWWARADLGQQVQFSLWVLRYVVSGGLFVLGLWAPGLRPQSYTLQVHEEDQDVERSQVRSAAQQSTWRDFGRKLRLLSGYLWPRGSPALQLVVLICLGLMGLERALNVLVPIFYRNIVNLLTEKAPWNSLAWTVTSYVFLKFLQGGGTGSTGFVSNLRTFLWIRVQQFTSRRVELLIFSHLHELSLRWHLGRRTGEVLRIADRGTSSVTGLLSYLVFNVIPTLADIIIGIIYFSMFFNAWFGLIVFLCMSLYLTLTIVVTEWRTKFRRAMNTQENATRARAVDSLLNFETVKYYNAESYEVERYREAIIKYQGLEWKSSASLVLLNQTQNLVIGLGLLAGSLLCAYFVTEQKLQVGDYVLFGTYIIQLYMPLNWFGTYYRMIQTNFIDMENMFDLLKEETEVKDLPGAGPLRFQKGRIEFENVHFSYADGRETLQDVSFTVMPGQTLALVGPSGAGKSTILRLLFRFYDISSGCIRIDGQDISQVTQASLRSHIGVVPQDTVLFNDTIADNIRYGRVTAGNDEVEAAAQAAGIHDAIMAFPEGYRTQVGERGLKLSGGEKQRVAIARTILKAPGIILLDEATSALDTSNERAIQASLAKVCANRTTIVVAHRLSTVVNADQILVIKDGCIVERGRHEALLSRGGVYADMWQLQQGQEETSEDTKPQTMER
# [16] = AML differentiation inducers, ER-HoxA9 marrow cells – cell-based, GFP/MAC1 double positive, flow cytometry, validation set, primary screen (AID 588685;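 active means differentiation response of at least 50%, scaled between solvent and reference control, from cells with both markers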;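 further: compound exposure lasts four days before antibody staining and flow analysis; 0% = DMSO wells and 100% = 5 µM fulvestrant positive control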); conditions: stronger effect = higher value, normalized: vehicle 0, fulvestrant 100
SMILES,percent of DMSO control GFP [1],GFP response vs DMSO [2],percent response of DMSO control [3],GFP response vs DMSO [4],"GFP response, % of DMSO [5]",double positive events [6],vesicle binding response [6],inhibition [7],superoxide response (% of plate) [8],aptamer binding inhibition [9],response [10],inhibition [11],response [12],binding (% of control) [13],efflux inhibition (fraction of control) [14],inhibition [15],differentiation response [16]
CC(=O)c1c(C)c(C)c2n1CCn1c(C)ccc1-2,105% (inactive),107% (inactive),93.1% (inactive),121% (inactive),107% (inactive),60.2%,141% (inactive),-36.9% (inactive),99.4% (inactive),0% (inactive),-22.4% (inactive),6.32% (inactive),-6.83% (inactive),116% (inactive),-0.09 (inactive),-18% (inactive),-5.97% (inactive)
COc1ccc(-c2cc(=O)oc3cc(OC(C)C(=O)O)ccc23)cc1 (stereo unspecified),107% (inactive),94.7% (inactive),93.8% (inactive),104% (inactive),107% (inactive),63.4%,124% (inactive),11.7% (inactive),115% (inactive),3% (inactive),-24.8% (inactive),6.04% (inactive),1.91% (inactive),108% (inactive),0 (inactive),3% (inactive),19.6% (inactive)
COC(=O)C1=C(C)NC(C)=C(C(=O)OCCN(C)Cc2ccccc2)C1c1cccc([N+](=O)[O-])c1 (stereo unspecified),101% (inactive),108% (inactive),96.5% (inactive),100% (inactive),110% (inactive),61.3%,159% (inactive),0.25% (inactive),98.7% (inactive),1% (inactive),0.14% (inactive),57.5% (active),-9.84% (inactive),97.3% (inactive),0.01 (inactive),-2% (inactive),-1.65% (inactive)
Cc1ccc(C)c(OCCCC(C)(C)C(=O)O)c1,98% (inactive),97.2% (inactive),95.4% (inactive),122% (inactive),89.6% (inactive),62.8%,203% (inactive),-0.45% (inactive),104% (inactive),4% (inactive),-7.3% (inactive),-6.6% (inactive),4.38% (inactive),96.4% (inactive),0.05 (inactive),10% (inactive),6.11% (inactive)
C=C(C)[C@@H]1CC=C(CN2CCC(N3CCC(C(=O)N4CCCC4)CC3)CC2)CC1,105% (inactive),91.9% (inactive),120% (inactive),92% (inactive),101% (inactive),60.1%,292% (inactive),1.62% (inactive),92.9% (inactive),-18% (inactive),-3.2% (inactive),-12.5% (inactive),1.83% (inactive),130% (inactive),0.08 (inactive),-18% (inactive),6.11% (inactive)
CCCCCC(O)c1cccc(OCc2ccc3ccccc3n2)c1 (stereo unspecified),101% (inactive),97.6% (inactive),99% (inactive),130% (inactive),109% (inactive),65.2%,227% (inactive),22.7% (inactive),110% (inactive),2% (inactive),-42.6% (inactive),6.94% (inactive),1.82% (inactive),92.4% (inactive),0.04 (inactive),5% (inactive),-8.93% (inactive)
O=C(NCCc1ccccc1)C1CCN(C2CCN(Cc3ccco3)CC2)CC1,98.6% (inactive),105% (inactive),101% (inactive),118% (inactive),120% (inactive),58.9%,159% (inactive),-9.63% (inactive),92.6% (inactive),-13% (inactive),-41.8% (inactive),-2.11% (inactive),-0.87% (inactive),126% (inactive),-0.04 (inactive),6% (inactive),-5.97% (inactive)
NC(=O)c1cnccn1,101% (inactive),110% (inactive),92.5% (inactive),110% (inactive),111% (inactive),60.5%,240% (inactive),10.8% (inactive),102% (inactive),9% (inactive),-6.65% (inactive),-9.13% (inactive),11.1% (inactive),102% (inactive),-0.09 (inactive),2% (inactive),25.6% (inactive)
CC(C)(C)C(=O)N1CCCC1C(=O)O (stereo unspecified),104% (inactive),96.6% (inactive),99% (inactive),99.5% (inactive),106% (inactive),65.6%,141% (inactive),4.84% (inactive),95.6% (inactive),11% (inactive),-4.87% (inactive),-2.34% (inactive),-11% (inactive),103% (inactive),-0.04 (inactive),2% (inactive),11.8% (inactive)
COC(=O)CN1C(=S)N(c2ccc(F)cc2)C(=O)C1CC(=O)Nc1ccccc1 (stereo unspecified),99.7% (inactive),101% (inactive),102% (inactive),120% (inactive),118% (inactive),57.4%,189% (inactive),11.7% (inactive),103% (inactive),1% (inactive),-25.4% (inactive),0.21% (inactive),0.96% (inactive),101% (inactive),0 (inactive),-3% (inactive),-10.9% (inactive)
Cc1nc2c(c3c1[nH]c1ccccc13)C(=O)CC(C)(C)C2,99.1% (inactive),114% (inactive),86.3% (inactive),114% (inactive),102% (inactive),59.1%,186% (inactive),6.4% (inactive),99.2% (inactive),3% (inactive),31.6% (inactive),6.18% (inactive),-1.94% (inactive),98.9% (inactive),0.3 (inactive),1% (inactive),-5.6% (inactive)
CCN(CC)CC(=O)Nc1c(C)cccc1C,106% (inactive) and 100% (inactive),109% (inactive) and 94.1% (inactive),101% (inactive) and 109% (inactive),105% (inactive) and 98.2% (inactive),107% (inactive) and 105% (inactive),65.6% and 64.5%,12800% (inactive),6.4% (inactive) and 0.94% (inactive),87.6% (inactive) and 113% (inactive),5% (inactive) and 0% (inactive),-4.24% (inactive) and -9.06% (inactive),-9.42% (inactive) and -7.53% (inactive),-5.61% (inactive) and -5.05% (inactive),94.5% (inactive) and 99.9% (inactive),0.05 (inactive) and -0.1 (inactive),10% (inactive) and 7% (inactive),-8.8% (inactive) and -15.2% (inactive)
COc1cc(C(=S)N(C)C)ccc1O,107% (inactive),104% (inactive),113% (inactive),92.6% (inactive),116% (inactive),62.6%,115% (inactive),-11.8% (inactive),92.7% (inactive),-1% (inactive),8.54% (inactive),-1.41% (inactive),3.06% (inactive),101% (inactive),-0.005 (inactive),-8% (inactive),15.9% (inactive)
Cc1nc2cc3ccccc3cc2c(=O)[nH]1,102% (inactive),106% (inactive),101% (inactive),104% (inactive),96.6% (inactive),60.4%,160% (inactive),-26.1% (inactive),104% (inactive),6% (inactive),9.81% (inactive),-19.1% (inactive),1.08% (inactive),98% (inactive),0.07 (inactive),-9% (inactive),-2.64% (inactive)
CC(C)(C)NCC(O)COc1cccc2c1C[C@H](O)[C@H](O)C2 (stereo partly specified),104% (inactive),108% (inactive),98.9% (inactive),88.1% (inactive),98.1% (inactive),62.6%,1270% (inactive),-16% (inactive),104% (inactive),3% (inactive),0.85% (inactive),55.4% (active),-3.23% (inactive),99.2% (inactive),0.05 (inactive),17% (inactive),14.9% (inactive)
CCN(CC)CCCNC(=O)C1c2ccccc2Oc2ccccc21,100% (inactive),95.1% (inactive),95.4% (inactive),89.4% (inactive),97.2% (inactive),64.1%,1360% (inactive),13% (inactive),101% (inactive),2% (inactive),2.25% (inactive),17% (inactive),-0.98% (inactive),101% (inactive),0.49 (active),-2% (inactive),26.6% (inactive)
NS(=O)(=O)c1ccc(CCNC(=O)C2CCCN2C(=O)OCc2ccccc2)cc1 (stereo unspecified),97.2% (inactive),109% (inactive),112% (inactive),77.6% (inactive),103% (inactive),52.2%,214% (inactive),1.61% (inactive),110% (inactive),-8% (inactive),-16.9% (inactive),-5.77% (inactive),2.16% (inactive),104% (inactive),0.19 (inactive),11% (inactive),3.28% (inactive)
CC(C)=CCC/C(C)=C/CC/C(C)=C/CC/C(C)=C/CC1=C(C)C(=O)c2ccccc2C1=O,98.2% (inactive),105% (inactive),101% (inactive),121% (inactive),116% (inactive),58.9%,205% (inactive),-7.08% (inactive),102% (inactive),2% (inactive),-16% (inactive),-12.1% (inactive),-1.04% (inactive),99.2% (inactive),-0.09 (inactive),-4% (inactive),-6.96% (inactive)
